The full data set covers some 7,900 targets. This sample favours those with a hit. About 0.6% of all pairs of compound and target were hits.
Legend:
Assay in all cases: log2 fold change, soluble protein after heating vs DMSO (PISA); higher = thermal stabilisation; K562 cells, 10 uM, 30 min; active = over 0.2 and 3.5 SD of the protein, either way, in both replicates (recomputed)
[1] = compound: CC1=C(C=C(C=C1)NC(=O)C2=CC(=CC=C2)C(C)(C)C#N)NC3=CC4=C(C=C3)N=CN(C4=O)C
How it was run: (§1)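 Aliquots of K562 cells (2×10^6 cells/mL) treated with 10 μM compound for 30 min were heated for 3 min over 48°C-58°C. After pooling and extraction in PBS with 0.5% NP-40 at 4°C, soluble protein from a 21,000xg, 90 min spin was quantified by TMTpro 16plex LC-MS/MS with channel sums equalised. Thermal stability is expressed against control samples, from duplicates, as a log2 fold change.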

[2] = compound: CC1=C(C=C(C=C1)NC(=O)C2=CC(=CC=C2)N(C)C)NC(=O)C3=CC=C(C=C3)O
How it was run: as §1

[3] = compound: CC1=CC=C(C=C1)SC2=C3C=C(SC3=CN=C2)C(=O)N
How it was run: as §1

[4] = compound: CC1=NC(=CC=C1)C2=C(N=C(N2)C(C)(C)C)C3=CC4=NC=CN=C4C=C3
How it was run: as §1

Nexturastat A = compound: CCCCN(Cc1ccc(C(=O)NO)cc1)C(=O)Nc1ccccc1 [Nexturastat A]
How it was run: as §1

vemurafenib = compound: CCCS(=O)(=O)Nc1ccc(F)c(C(=O)c2c[nH]c3ncc(-c4ccc(Cl)cc4)cc23)c1F [vemurafenib]
How it was run: as §1

[5] = compound: CCCS(=O)(=O)Nc1ccc(F)c(C(=O)c2c[nH]c3ncc(Cl)cc23)c1F
How it was run: as §1

[6] = compound: CCCc1cc(C)[nH]c(=O)c1CNC(=O)c1cc(-c2ccnc(N3CCN(C)CC3)c2)cc2c1cnn2C(C)C
How it was run: as §1

givinostat = compound: CCN(CC)Cc1ccc2cc(COC(=O)Nc3ccc(C(=O)NO)cc3)ccc2c1 [givinostat]
How it was run: as §1

barasertib = compound: CCN(CCCOc1ccc2c(Nc3cc(CC(=O)Nc4cccc(F)c4)[nH]n3)ncnc2c1)CCOP(=O)(O)O [barasertib]
How it was run: as §1

[7] = compound: CC[C@@H]1C(=O)N(C)c2cnc(Nc3ccc(C(=O)NC4CCN(C)CC4)cc3OC)nc2N1C1CCCC1
How it was run: as §1

volasertib = compound: CC[C@@H]1C(=O)N(C)c2cnc(Nc3ccc(C(=O)N[C@H]4CC[C@H](N5CCN(CC6CC6)CC5)CC4)cc3OC)nc2N1C(C)C [volasertib]
How it was run: as §1

[8] = compound: CC[C@H](C)N1C=C(C2=C(C=C(C=C21)C3=CN=C(C=C3)N4CCNCC4)C(=O)NCC5=C(C=C(NC5=O)C)C)C
How it was run: as §1

epoxomicin = compound: CC[C@H](C)[C@@H](C(=O)N[C@@H]([C@@H](C)O)C(=O)N[C@@H](CC(C)C)C(=O)[C@]1(CO1)C)NC(=O)[C@H]([C@@H](C)CC)N(C)C(=O)C [epoxomicin]
How it was run: as §1

[9] = compound: CCn1c(C(=O)N(C2CC2)C2CC2)cc2c3c(ncn3C)c(Nc3cc(C)n(C)n3)nc21
How it was run: as §1

[10] = compound: CCn1cc(-c2ccnc3[nH]c(-c4cccc(CN(C)C)c4)cc23)c(-c2ccc(NC(=O)N(C)C)cc2)n1
How it was run: as §1

[11] = compound: CN(C)CC(=O)Nc1ccc2[nH]c(=O)c3ccccc3c2c1
How it was run: as §1

rosiglitazone = compound: CN(CCOC1=CC=C(C=C1)C[C@H]2C(=O)NC(=O)S2)C3=CC=CC=N3 (racemic) [rosiglitazone]
How it was run: as §1

[12] = compound: CN1C2=C(C3=C1C(=O)N(N=C3)CC4=CC(=CC=C4)N)SC(=C2)S(=O)C
How it was run: as §1

[13] = compound: CN1CCC(CNc2ccc3ncc(-c4cccc(OC(F)(F)F)c4)n3n2)CC1
How it was run: as §1

Measured: log2 fold change

BOP1 (UniProt Q14137)
inactive: [1] -0.06 | [2] 0.007 | [3] 0.015 | [4] 0.023 | Nexturastat A 0.162 | vemurafenib 0.047 | [5] -0.006 | [6] 0.055 | givinostat 0.09 | barasertib -0.054 | [7] -0.072 | volasertib -0.328 | [8] 0.019 | epoxomicin 0.002 | [9] -0.023 | [10] -0.075 | [11] 0.009 | rosiglitazone -0.053 | [12] 0.228 | [13] 0.141

BAIAP2 (UniProt Q9UQB8)
Sequence of UniProt Q9UQB8 (Q9UQB8 whole entry, looked up): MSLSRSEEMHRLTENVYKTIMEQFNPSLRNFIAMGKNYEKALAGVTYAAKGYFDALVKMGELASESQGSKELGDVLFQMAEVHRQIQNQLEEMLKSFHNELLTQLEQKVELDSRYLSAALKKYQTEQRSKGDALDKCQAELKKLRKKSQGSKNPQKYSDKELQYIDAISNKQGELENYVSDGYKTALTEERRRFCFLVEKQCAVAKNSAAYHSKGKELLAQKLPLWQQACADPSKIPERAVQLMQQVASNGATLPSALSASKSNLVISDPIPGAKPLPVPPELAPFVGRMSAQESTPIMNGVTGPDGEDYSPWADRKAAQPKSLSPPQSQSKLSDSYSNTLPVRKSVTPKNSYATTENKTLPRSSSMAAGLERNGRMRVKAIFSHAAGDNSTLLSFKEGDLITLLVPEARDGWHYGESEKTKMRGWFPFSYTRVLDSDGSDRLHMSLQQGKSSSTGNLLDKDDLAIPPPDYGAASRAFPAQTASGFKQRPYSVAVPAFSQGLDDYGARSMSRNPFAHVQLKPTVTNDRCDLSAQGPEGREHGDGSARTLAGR
inactive: [1] -0.019 | [2] 0.01 | [3] 0.007 | [4] -0.012 | Nexturastat A 0.041 | vemurafenib 0.021 | [5] 0.068 | [6] 0.048 | givinostat 0.029 | barasertib 0.048 | [7] -0.045 | volasertib -0.089 | [8] 0.082 | epoxomicin 0.14 | [9] -0.011 | [10] -0.05 | [11] -0.019 | rosiglitazone 0.038 | [12] -0.015 | [13] -0.142

AKT1 (UniProt P31749)
inactive: [1] 0.118 | [2] -0.105 | [3] -0.035 | [4] 0.019 | Nexturastat A 0.145 | vemurafenib -0.227 | [5] 0.008 | [6] 0.049 | givinostat 0.133 | barasertib -0.03 | [7] 0 | volasertib -0.503 | [8] 0.068 | epoxomicin 0.158 | [9] -0.119 | [10] -0.08 | [11] 0.133 | rosiglitazone 0.257 | [12] 0.107 | [13] 0.222

ADD1 isoform 3 (UniProt P35611)
Sequence of UniProt P35611 (P35611 whole entry, looked up): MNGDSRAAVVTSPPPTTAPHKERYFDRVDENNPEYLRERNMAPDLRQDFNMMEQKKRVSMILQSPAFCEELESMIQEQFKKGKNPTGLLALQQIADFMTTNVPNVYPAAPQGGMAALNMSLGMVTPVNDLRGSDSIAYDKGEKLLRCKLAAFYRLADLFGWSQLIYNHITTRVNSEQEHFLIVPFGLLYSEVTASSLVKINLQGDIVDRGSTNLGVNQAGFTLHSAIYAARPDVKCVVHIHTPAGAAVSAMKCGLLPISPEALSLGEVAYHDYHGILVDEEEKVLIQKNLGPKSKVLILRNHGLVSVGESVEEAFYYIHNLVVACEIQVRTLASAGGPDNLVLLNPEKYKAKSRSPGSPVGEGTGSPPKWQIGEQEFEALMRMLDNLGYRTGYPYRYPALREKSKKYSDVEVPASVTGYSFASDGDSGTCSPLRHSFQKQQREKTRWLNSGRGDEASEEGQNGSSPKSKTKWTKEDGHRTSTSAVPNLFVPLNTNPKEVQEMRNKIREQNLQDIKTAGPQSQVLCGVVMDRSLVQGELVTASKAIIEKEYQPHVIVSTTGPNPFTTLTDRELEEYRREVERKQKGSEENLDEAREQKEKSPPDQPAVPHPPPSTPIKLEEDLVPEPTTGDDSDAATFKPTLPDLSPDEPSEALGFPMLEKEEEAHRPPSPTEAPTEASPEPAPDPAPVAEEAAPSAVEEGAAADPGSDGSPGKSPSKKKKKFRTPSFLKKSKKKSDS
inactive: [1] -0.015 | [2] -0.031 | [3] -0.026 | [4] 0.015 | Nexturastat A 0.025 | vemurafenib -0.059 | [5] 0.013 | [6] -0.025 | givinostat -0.015 | barasertib -0.022 | [7] 0.077 | volasertib 0.015 | [8] -0.015 | epoxomicin -0.012 | [9] -0.007 | [10] 0.011 | [11] -0.039 | rosiglitazone -0.004 | [12] -0.055 | [13] 0.053

ATP9B (UniProt O43861)
inactive: [1] -0.185 | [2] -0.007 | [3] -0.054 | [4] 0.061 | Nexturastat A 0.013 | vemurafenib -0.05 | [5] 0.01 | [6] -0.03 | givinostat 0.085 | barasertib 0.013 | [7] -0.002 | volasertib -0.15 | [8] -0.125 | epoxomicin 0.055 | [9] -0.204 | [10] -0.023 | [11] 0.013 | rosiglitazone 0.08 | [12] 0.013 | [13] -0.109

AKAP8L (UniProt Q9ULX6)
inactive: [1] -0.124 | [2] -0.007 | [3] -0.092 | [4] 0.005 | Nexturastat A 0.054 | vemurafenib 0.069 | [5] 0.067 | [6] 0.02 | givinostat 0.004 | barasertib 0.047 | [7] -0.14 | [8] 0.059 | epoxomicin 0.072 | [9] -0.074 | [10] -0.039 | [11] 0.043 | rosiglitazone 0.101 | [12] 0.171 | [13] -0.25
active: volasertib -0.394

ALG11 (UniProt Q2TAA5)
inactive: [1] 0.006 | [2] -0.018 | [3] -0.041 | [4] 0.013 | Nexturastat A -0.004 | vemurafenib 0.053 | [5] 0.019 | [6] -0.04 | givinostat 0 | barasertib 0.043 | [7] -0.034 | volasertib -0.17 | [8] 0.126 | epoxomicin 0.038 | [9] -0.075 | [10] 0.006 | [11] 0.018 | rosiglitazone 0.021 | [12] -0.109 | [13] 0.042

BCLAF1 (UniProt Q9NYF8)
inactive: [1] 0.012 | [2] -0.102 | [3] 0.004 | [4] 0.128 | Nexturastat A 0.098 | vemurafenib 0.225 | [5] 0.097 | [6] 0.009 | givinostat 0.137 | barasertib -0.071 | [7] -0.089 | volasertib -0.08 | [8] 0.024 | epoxomicin -0.027 | [9] -0.016 | [10] -0.002 | [11] 0.099 | rosiglitazone 0.018 | [12] -0.015 | [13] 0.024

AP2A1 (UniProt O95782)
inactive: [1] 0.024 | [2] -0.016 | [3] 0.004 | [4] 0.084 | Nexturastat A 0.048 | vemurafenib 0.009 | [5] 0.03 | [6] -0.003 | givinostat 0.008 | barasertib -0.028 | [7] 0.076 | volasertib -0.085 | [8] 0.015 | epoxomicin -0.011 | [9] 0.022 | [10] -0.002 | [11] -0.041 | rosiglitazone -0.011 | [12] 0.005 | [13] 0

ACAD9 (UniProt Q9H845)
Sequence of UniProt Q9H845 (Q9H845 whole entry, looked up): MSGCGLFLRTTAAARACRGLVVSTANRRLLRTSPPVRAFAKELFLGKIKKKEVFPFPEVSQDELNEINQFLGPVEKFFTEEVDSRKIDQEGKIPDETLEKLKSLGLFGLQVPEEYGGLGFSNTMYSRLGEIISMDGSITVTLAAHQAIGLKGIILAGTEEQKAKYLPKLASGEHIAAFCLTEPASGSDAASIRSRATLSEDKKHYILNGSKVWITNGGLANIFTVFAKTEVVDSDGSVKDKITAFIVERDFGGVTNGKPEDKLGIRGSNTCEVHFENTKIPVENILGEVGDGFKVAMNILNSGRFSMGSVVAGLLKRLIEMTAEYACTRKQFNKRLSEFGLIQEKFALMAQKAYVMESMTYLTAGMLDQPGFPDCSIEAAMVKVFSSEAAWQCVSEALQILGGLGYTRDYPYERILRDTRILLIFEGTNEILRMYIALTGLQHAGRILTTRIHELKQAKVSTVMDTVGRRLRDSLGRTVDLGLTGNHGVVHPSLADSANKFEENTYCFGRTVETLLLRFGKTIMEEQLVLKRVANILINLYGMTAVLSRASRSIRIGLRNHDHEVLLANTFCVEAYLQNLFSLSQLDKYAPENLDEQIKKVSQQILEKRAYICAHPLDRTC
inactive: [1] -0.022 | [2] 0.007 | [3] 0.007 | [4] -0.001 | Nexturastat A -0.061 | vemurafenib 0.053 | [5] -0.019 | [6] -0.009 | givinostat -0.012 | barasertib -0.011 | [7] 0.03 | volasertib 0.024 | [8] -0.039 | epoxomicin 0.015 | [9] 0.006 | [10] 0.014 | [11] 0.022 | rosiglitazone -0.016 | [12] -0.032 | [13] -0.002

ATP7B (UniProt P35670)
Sequence of UniProt P35670 (P35670 whole entry, looked up): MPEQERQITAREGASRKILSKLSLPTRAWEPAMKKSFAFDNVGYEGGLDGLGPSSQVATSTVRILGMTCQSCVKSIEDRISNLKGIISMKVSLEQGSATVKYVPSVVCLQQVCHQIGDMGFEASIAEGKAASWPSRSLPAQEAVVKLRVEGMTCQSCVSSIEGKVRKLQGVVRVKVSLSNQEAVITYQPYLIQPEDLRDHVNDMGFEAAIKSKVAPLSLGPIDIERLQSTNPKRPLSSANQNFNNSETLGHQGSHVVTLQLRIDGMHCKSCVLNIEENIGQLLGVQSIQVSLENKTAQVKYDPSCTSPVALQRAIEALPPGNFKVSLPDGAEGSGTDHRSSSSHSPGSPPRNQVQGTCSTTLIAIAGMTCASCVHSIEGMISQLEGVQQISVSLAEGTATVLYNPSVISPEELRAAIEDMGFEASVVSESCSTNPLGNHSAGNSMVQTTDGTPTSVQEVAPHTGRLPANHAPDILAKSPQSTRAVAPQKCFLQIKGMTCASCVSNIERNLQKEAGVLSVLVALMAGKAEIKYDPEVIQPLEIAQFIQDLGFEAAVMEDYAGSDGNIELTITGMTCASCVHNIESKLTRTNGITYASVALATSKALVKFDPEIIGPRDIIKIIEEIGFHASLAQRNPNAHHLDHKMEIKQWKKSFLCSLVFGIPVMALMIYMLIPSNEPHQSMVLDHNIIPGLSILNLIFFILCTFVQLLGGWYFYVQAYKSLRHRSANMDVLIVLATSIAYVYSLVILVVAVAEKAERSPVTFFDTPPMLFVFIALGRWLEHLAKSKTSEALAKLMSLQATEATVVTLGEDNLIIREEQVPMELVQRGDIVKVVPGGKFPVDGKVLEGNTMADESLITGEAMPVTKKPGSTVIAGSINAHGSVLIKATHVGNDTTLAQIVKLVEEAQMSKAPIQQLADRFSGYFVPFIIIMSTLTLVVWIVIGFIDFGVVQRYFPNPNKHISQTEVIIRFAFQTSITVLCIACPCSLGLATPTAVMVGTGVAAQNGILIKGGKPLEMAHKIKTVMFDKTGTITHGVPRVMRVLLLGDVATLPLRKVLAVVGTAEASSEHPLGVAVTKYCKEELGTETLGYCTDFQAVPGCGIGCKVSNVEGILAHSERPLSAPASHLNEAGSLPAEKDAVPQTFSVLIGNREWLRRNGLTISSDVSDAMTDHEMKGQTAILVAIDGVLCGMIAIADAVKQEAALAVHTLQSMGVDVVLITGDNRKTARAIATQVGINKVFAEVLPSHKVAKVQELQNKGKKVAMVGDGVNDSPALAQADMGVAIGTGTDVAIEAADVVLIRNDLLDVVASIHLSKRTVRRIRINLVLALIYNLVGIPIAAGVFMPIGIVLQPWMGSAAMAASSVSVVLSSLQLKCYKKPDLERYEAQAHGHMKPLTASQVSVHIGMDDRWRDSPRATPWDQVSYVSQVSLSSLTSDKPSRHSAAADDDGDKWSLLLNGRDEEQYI
inactive: [1] -0.005 | [2] -0.113 | [3] 0.028 | [4] 0.032 | Nexturastat A -0.013 | vemurafenib -0.001 | [5] 0.032 | [6] 0.036 | givinostat -0.005 | barasertib -0.02 | [7] -0.03 | volasertib -0.043 | [8] 0.06 | epoxomicin 0.103 | [9] 0.061 | [10] -0.031 | [11] 0.024 | rosiglitazone 0.069 | [12] 0.034 | [13] 0.009

ANKZF1 (UniProt Q9H8Y5)
Sequence of UniProt Q9H8Y5 (Q9H8Y5 whole entry, looked up): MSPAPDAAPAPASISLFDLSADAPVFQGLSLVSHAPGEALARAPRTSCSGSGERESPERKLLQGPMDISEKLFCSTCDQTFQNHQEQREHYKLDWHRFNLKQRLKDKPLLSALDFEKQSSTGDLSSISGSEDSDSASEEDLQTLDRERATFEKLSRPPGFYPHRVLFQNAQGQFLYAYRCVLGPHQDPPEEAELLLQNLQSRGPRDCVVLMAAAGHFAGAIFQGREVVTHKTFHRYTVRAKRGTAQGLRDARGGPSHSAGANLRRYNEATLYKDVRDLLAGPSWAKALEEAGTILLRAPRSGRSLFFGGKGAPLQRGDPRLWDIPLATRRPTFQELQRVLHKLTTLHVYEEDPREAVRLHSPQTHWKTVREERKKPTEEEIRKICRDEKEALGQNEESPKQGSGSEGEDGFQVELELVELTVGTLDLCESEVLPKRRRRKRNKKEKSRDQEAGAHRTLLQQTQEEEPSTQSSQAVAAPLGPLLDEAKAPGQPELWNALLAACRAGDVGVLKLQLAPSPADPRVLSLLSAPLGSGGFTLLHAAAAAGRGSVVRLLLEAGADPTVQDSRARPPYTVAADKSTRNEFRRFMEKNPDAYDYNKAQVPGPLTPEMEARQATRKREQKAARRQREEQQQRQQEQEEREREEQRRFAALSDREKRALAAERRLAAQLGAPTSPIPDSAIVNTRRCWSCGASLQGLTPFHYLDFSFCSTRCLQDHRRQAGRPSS
inactive: [1] 0.011 | [2] 0 | [3] -0.055 | [4] -0.059 | Nexturastat A 0.399 | vemurafenib -0.011 | [5] -0.042 | [6] 0.132 | givinostat 0.195 | barasertib 0.04 | [7] -0.063 | volasertib -0.055 | [8] 0.036 | epoxomicin -0.001 | [9] -0.036 | [10] 0.004 | [11] -0.076 | rosiglitazone -0.002 | [12] 0.214 | [13] 0.066

BCCIP (UniProt Q9P287)
Sequence of UniProt Q9P287 (Q9P287 whole entry, looked up): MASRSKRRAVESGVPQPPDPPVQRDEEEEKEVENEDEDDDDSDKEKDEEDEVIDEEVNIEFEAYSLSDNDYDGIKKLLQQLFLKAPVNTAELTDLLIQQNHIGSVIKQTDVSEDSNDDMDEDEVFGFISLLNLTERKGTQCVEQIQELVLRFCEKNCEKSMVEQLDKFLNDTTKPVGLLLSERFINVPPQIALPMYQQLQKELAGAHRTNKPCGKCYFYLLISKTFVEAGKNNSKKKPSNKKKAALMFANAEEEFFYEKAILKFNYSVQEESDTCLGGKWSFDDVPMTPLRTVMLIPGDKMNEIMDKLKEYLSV
inactive: [1] -0.023 | [2] -0.015 | [3] -0.009 | [4] -0.01 | Nexturastat A -0.002 | vemurafenib 0.02 | [5] 0.036 | [6] -0.004 | givinostat 0.035 | barasertib 0.033 | [7] -0.009 | volasertib -0.047 | [8] -0.005 | epoxomicin 0.092 | [9] -0.04 | [10] 0.033 | [11] 0.019 | rosiglitazone 0.042 | [12] 0.047 | [13] -0.043

ACADVL isoform 3 (UniProt P49748)
Sequence of UniProt P49748 (P49748 whole entry, looked up): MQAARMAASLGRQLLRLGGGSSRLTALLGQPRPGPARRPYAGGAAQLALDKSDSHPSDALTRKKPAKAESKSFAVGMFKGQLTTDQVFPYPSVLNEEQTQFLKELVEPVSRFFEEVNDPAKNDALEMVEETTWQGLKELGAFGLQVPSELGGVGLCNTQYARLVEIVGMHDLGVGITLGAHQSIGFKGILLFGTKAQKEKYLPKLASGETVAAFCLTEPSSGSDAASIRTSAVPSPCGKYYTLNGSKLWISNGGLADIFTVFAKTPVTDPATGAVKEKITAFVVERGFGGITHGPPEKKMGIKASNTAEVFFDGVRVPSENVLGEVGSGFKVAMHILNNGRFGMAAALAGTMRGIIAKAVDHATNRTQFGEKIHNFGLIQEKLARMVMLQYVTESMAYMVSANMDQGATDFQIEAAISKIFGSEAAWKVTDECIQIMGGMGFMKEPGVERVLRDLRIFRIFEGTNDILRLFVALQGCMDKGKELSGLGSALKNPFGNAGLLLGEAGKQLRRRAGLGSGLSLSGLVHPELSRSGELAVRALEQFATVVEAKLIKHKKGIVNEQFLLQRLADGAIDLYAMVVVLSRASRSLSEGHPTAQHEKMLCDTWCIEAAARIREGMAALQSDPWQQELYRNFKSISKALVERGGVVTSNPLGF
inactive: [1] -0.004 | [2] 0.01 | [3] 0.024 | [4] -0.002 | Nexturastat A -0.073 | vemurafenib -0.009 | [5] 0.01 | [6] -0.002 | givinostat 0.026 | barasertib 0.006 | [7] 0.119 | volasertib 0.099 | [8] -0.007 | epoxomicin 0.025 | [9] 0.008 | [10] -0.014 | [11] 0.004 | rosiglitazone -0.004 | [12] -0.054 | [13] -0.045

ACACB (UniProt O00763)
inactive: [1] -0.037 | [2] 0.01 | [3] 0.006 | [4] -0.065 | Nexturastat A 0.344 | vemurafenib 0.108 | [5] 0.012 | [6] 0.152 | givinostat 0.149 | barasertib 0.06 | [7] -0.006 | volasertib -0.468 | [8] 0.083 | epoxomicin -0.1 | [9] -0.194 | [10] 0.086 | [11] 0.061 | rosiglitazone 0.167 | [12] 0.308 | [13] 0.104

BYSL (UniProt Q13895)
inactive: [1] 0.04 | [2] -0.042 | [3] -0.01 | [4] 0.016 | Nexturastat A 0.14 | vemurafenib 0.079 | [5] 0.032 | [6] -0.024 | givinostat 0.167 | barasertib 0.014 | [7] -0.009 | volasertib -0.113 | [8] 0.072 | epoxomicin 0.118 | [9] -0.077 | [10] 0.053 | [11] 0.079 | rosiglitazone 0.045 | [12] 0.09 | [13] 0.053
